Results as given in PubChem BioAssay (NCATS).
Results filed as inconclusive are left out. Activity calls are given as the source filed them. The call rests on the fitted dose curve; in most records, active means well fitted inhibition curve with a large enough effect; inconclusive means small, poorly fitted or top-dose-only effect; inactive means flat fitted curve, though single readings scatter.

What was measured:
Assay in all cases: qHTS profiling for inhibitors of Plasmodium falciparum proliferation (AID 504749); further: nearly all actives have a fitted effect of over 60% in size
[1] = tested on: CP191; details: P. falciparum in erythrocytes, SYBR Green DNA, 72 h; series mostly up to 12.8 µM
In short: (§1)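 SYBR Green fluorescence of parasite DNA, read after lysis and overnight dark incubation, measured growth over 72 h in erythrocyte culture at 0.3% parasitemia and 2.5% hematocrit. Data normalised to DMSO and 0.29 uM artemisinin, with plate-drift correction.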

[2] = tested on: CP192; details: P. falciparum in erythrocytes, SYBR Green DNA, 72 h; series mostly up to 28.7 µM
In short: as §1

[3] = tested on: CP201; details: P. falciparum in erythrocytes, SYBR Green DNA, 72 h; series mostly up to 12.8 µM
In short: as §1

[4] = tested on: CP238; details: P. falciparum in erythrocytes, SYBR Green DNA, 72 h; series mostly up to 12.8 µM
In short: as §1

[5] = tested on: CP247; details: P. falciparum in erythrocytes, SYBR Green DNA, 72 h; series mostly up to 12.8 µM
In short: as §1

[6] = tested on: CP256; details: P. falciparum in erythrocytes, SYBR Green DNA, 72 h; series mostly up to 12.8 µM
In short: as §1

[7] = tested on: CP262; details: P. falciparum in erythrocytes, SYBR Green DNA, 72 h; series mostly up to 12.8 µM
In short: as §1

[8] = tested on: CP265; details: P. falciparum in erythrocytes, SYBR Green DNA, 72 h; series mostly up to 12.8 µM
In short: as §1

[9] = tested on: CP269; details: P. falciparum in erythrocytes, SYBR Green DNA, 72 h; series mostly up to 12.8 µM
In short: as §1

[10] = tested on: CP325; details: P. falciparum in erythrocytes, SYBR Green DNA, 72 h; series mostly up to 12.8 µM
In short: as §1

[11] = tested on: CP329; details: P. falciparum in erythrocytes, SYBR Green DNA, 72 h; series mostly up to 12.8 µM
In short: as §1

[12] = tested on: Dd2; details: P. falciparum in erythrocytes, SYBR Green DNA, 72 h; series mostly up to 12.8 µM
In short: as §1

[13] = tested on: FAB9; details: P. falciparum in erythrocytes, SYBR Green DNA, 72 h; series mostly up to 12.8 µM
In short: as §1

[14] = tested on: JCK; details: P. falciparum in erythrocytes, SYBR Green DNA, 72 h; series mostly up to 12.8 µM
In short: as §1

[15] = tested on: N140; details: P. falciparum in erythrocytes, SYBR Green DNA, 72 h; series mostly up to 12.8 µM
In short: as §1

[16] = tested on: P94_40; details: P. falciparum in erythrocytes, SYBR Green DNA, 72 h; series mostly up to 12.8 µM
In short: as §1

[17] = tested on: PC15; details: P. falciparum in erythrocytes, SYBR Green DNA, 72 h; series mostly up to 12.8 µM
In short: as §1

[18] = tested on: PC26; details: P. falciparum in erythrocytes, SYBR Green DNA, 72 h; series mostly up to 12.8 µM
In short: as §1

[19] = tested on: PC49; details: P. falciparum in erythrocytes, SYBR Green DNA, 72 h; series mostly up to 12.8 µM
In short: as §1

[20] = tested on: SC27B; details: P. falciparum in erythrocytes, SYBR Green DNA, 72 h; series mostly up to 12.8 µM
In short: as §1

Measured: Potency
Potency means the concentration at half of the fitted maximal effect.

CCCN[C@@H](C)C(=O)Nc1c(C)csc1C(=O)OC
inactive: [1] | [2] | [3] | [4] | [5] | [6] | [7] | [8] | [9] | [10] | [11] | [12] | [13] | [14] | [15] | [16] | [17] | [18] | [19] | [20]

C[C@@H](C(=O)O)c1ccc(C(=O)c2cccs2)cc1
inactive: [1] | [2] | [3] | [4] | [5] | [6] | [7] | [8] | [9] | [10] | [11] | [12] | [13] | [14] | [15] | [16] | [17] | [18] | [19] | [20]

CC(=O)N(CC(O)CN(C(C)=O)c1c(I)c(C(=O)NC[C@@H](O)CO)c(I)c(C(=O)NC[C@@H](O)CO)c1I)c1c(I)c(C(=O)NC[C@@H](O)CO)c(I)c(C(=O)NC[C@@H](O)CO)c1I
inactive: [1] | [2] | [3] | [4] | [5] | [6] | [7] | [8] | [9] | [10] | [11] | [12] | [13] | [14] | [15] | [16] | [17] | [18] | [19] | [20]

O=c1[nH]c(=O)n([C@@H]2C[C@H](O)[C@H](CO)O2)cc1I
inactive: [1] | [2] | [3] | [4] | [5] | [6] | [7] | [8] | [9] | [10] | [11] | [12] | [13] | [14] | [15] | [16] | [17] | [18] | [19] | [20]

CN(C)[C@H]1C(=O)C(C(=O)NCN2CCCC2)=C(O)[C@]2(O)C(=O)C3=C(O)c4c(O)cccc4[C@@](C)(O)[C@H]3C[C@@H]12
inactive: [1] | [2] | [3] | [4] | [5] | [6] | [7] | [8] | [9] | [10] | [11] | [12] | [13] | [14] | [15] | [16] | [17] | [18] | [19] | [20]

CCN(CC)CC#CCOC(=O)[C@@](O)(c1ccccc1)C1CCCCC1
inactive: [2] | [4] | [7] | [8] | [10] | [13] | [14] | [15] | [20]

NC(N)=NC[C@@H]1COC2(CCCCC2)O1
inactive: [1] | [2] | [3] | [4] | [5] | [6] | [7] | [8] | [9] | [10] | [11] | [12] | [13] | [14] | [15] | [16] | [17] | [18] | [19] | [20]

CC(C)(O/N=C(\C(=O)N[C@@H]1C(=O)N2C(C(=O)[O-])=C(C[n+]3ccccc3)CS[C@@H]12)c1csc(N)n1)C(=O)O
inactive: [1] | [2] | [3] | [4] | [5] | [6] | [7] | [8] | [9] | [10] | [11] | [12] | [13] | [14] | [15] | [16] | [17] | [18] | [19] | [20]

NC(=O)OC[C@H](O)COc1ccc(Cl)cc1
inactive: [1] | [2] | [3] | [4] | [5] | [6] | [7] | [8] | [9] | [10] | [11] | [12] | [13] | [14] | [15] | [16] | [17] | [18] | [19] | [20]

CCN(CC)CCC[C@H](C)Nc1ccnc2cc(Cl)ccc12
active: [1] 8910 nM | [3] 12000 nM | [4] 10000 nM | [6] 8910 nM | [7] 2390 nM | [9] 9530 nM | [10] 7570 nM | [11] 15100 nM | [12] 10000 nM | [13] 141 nM | [14] 10000 nM | [15] 11200 nM | [16] 5010 nM | [17] 2510 nM | [18] 4780 nM

NS(=O)(=O)c1cc([C@@]2(O)NC(=O)c3ccccc32)ccc1Cl
inactive: [1] | [2] | [3] | [4] | [5] | [6] | [7] | [8] | [9] | [10] | [11] | [12] | [13] | [14] | [15] | [16] | [17] | [18] | [19] | [20]

CCN(CC)CCC[C@H](C)Nc1c2ccc(Cl)cc2nc2ccc(OC)cc12
active: [1] 398 nM | [2] 478 nM | [3] 1200 nM | [4] 1120 nM | [5] 1120 nM | [6] 631 nM | [7] 426 nM | [8] 891 nM | [9] 757 nM | [10] 426 nM | [11] 1200 nM | [12] 447 nM | [13] 447 nM | [14] 3160 nM | [15] 891 nM | [16] 562 nM | [17] 447 nM | [18] 675 nM | [19] 1580 nM | [20] 1260 nM

CCC[C@H]1C(=O)N2C(N(C)C)=Nc3ccc(C)cc3N2C1=O
inactive: [1] | [2] | [3] | [4] | [5] | [6] | [7] | [8] | [9] | [10] | [11] | [12] | [13] | [14] | [15] | [16] | [17] | [18] | [19] | [20]

CN(N=O)C(=O)N[C@H]1[C@@H](O)[C@H](O)[C@H](CO)O[C@@H]1O
inactive: [1] | [2] | [3] | [4] | [5] | [6] | [7] | [8] | [9] | [10] | [11] | [12] | [13] | [14] | [15] | [16] | [17] | [18] | [19] | [20]

COCCc1ccc(OC[C@H](O)CNC(C)C)cc1
inactive: [1] | [2] | [3] | [4] | [5] | [6] | [7] | [8] | [9] | [10] | [11] | [12] | [13] | [14] | [15] | [16] | [17] | [18] | [19] | [20]

CO[C@H]1C[C@@H](O[C@@H]2[C@H](C)[C@H](O[C@@H]3O[C@@H](C)C[C@@H](N(C)C)[C@@H]3O)[C@H](C)C[C@]3(CO3)C(=O)[C@H](C)[C@H](O)[C@H](C)[C@H](C)OC(=O)[C@@H]2C)O[C@@H](C)[C@H]1O
inactive: [1] | [2] | [3] | [4] | [5] | [6] | [7] | [8] | [9] | [10] | [11] | [12] | [13] | [14] | [15] | [16] | [17] | [18] | [19] | [20]

COc1ccccc1OC[C@H](O)COC(N)=O
inactive: [1] | [2] | [3] | [4] | [5] | [6] | [7] | [8] | [9] | [10] | [11] | [12] | [13] | [14] | [15] | [16] | [17] | [18] | [19] | [20]
